Screening data as filed in PubChem BioAssay.
A selection: hits, their analogues and other compounds. The true share with any hit is near 21%.
Shiga toxin inh: inhibitors of Shiga toxin in Vero cells; Vero cells, Shiga toxin protein synthesis inhibition reporter; 290,000 tested, 9.2% active; inhibition, % at 38.7 µM; AID 2315; in the data active means inhibition mostly above about 28%, no sharp cut-off; inactive means mostly below about 43%; further: 0% is about no effect
NS1 function inh: influenza NS1 inhibition. Potency, µM (series often up to 46.1 µM), for the others: at the highest dose activity, positive = more growth. 270,000 tested, 0.4% active. AID 2326; further: potency means the concentration at half of the fitted maximal effect; actives are rising curves; nearly all actives have a fitted effect of over 50% in size
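OD600 was taken as the measure of yeast growth restored by compound in an NS1-expressing S. cerevisiae strain. Cells had been washed out of glucose medium and diluted 1:100 into galactose -URA medium, pH 6.0.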
Pf growth 96h: inhibits malaria parasite growth, 96 h | P. falciparum luciferase reporter growth, 96 h | Potency, µM (highest dose often 28.7 µM), for the others: top-dose activity change, negative = inhibition, actives largely listed as inhibitors | 320,000 tested, 6.9% active; active means well fitted inhibition curve with a large enough effect; inconclusive means small, poorly fitted or top-dose-only effect, or another doubt; inactive means no such curve, though single readings can be large or run the other way; further: potency means the concentration at half of the fitted maximal effect; on the % scale 0 is the no-effect control and ±100 the full control effect
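P. falciparum expressing integrated firefly luciferase grown in erythrocytes (2% hematocrit, 0.05% parasitemia final) with compounds for 96 hours at 37 C, 5% CO2. Growth inhibition read as loss of luminescence after adding luciferase detection reagent.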
Cycloheximide cs: affects cycloheximide protein synthesis inhibition readout, counter-screen | max response, % | 300,000 tested, 12% active | cell reporter, cycloheximide protein synthesis inhibition counterscreen; in the data active means max response mostly above about 13%, no sharp cut-off; inactive means mostly below about 14%; further: read at 38.3 µM for the half of the compounds with a filed dose; 0% is about no effect
SARS PLpro yeast: inhibitors of SARS-CoV papain-like protease in yeast; 330,000 tested, 0.19% active; S. cerevisiae expressing SARS-CoV PLpro, growth rescue; AID 485353; Potency, µM (doses to about 32.9 µM), for inactives: top-dose activity, positive = growth rescue, actives largely listed as activators; further: potency means the concentration at half of the fitted maximal effect; 0% is about no effect; nearly all actives have a fitted effect of over 55% in size
Pf growth 48h: inhibits P. falciparum growth in the first generation, 48 h | P. falciparum luciferase growth in erythrocytes, 48 h | Potency, µM (titrated, usually from 28.7 µM), for the others: at the highest dose activity change, negative = inhibition, usual class: inhibitors | 310,000 tested, 5.9% active | AID 504832; active means well fitted inhibition curve with a large enough effect; inconclusive means small, poorly fitted or top-dose-only effect, or another doubt; inactive means no such curve, though single readings can be large or run the other way; further: potency means the concentration at half of the fitted maximal effect; on the % scale 0 is the no-effect control and ±100 the full control effect
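Here the parasites carry a stable luciferase gene and grow inside erythrocytes in Albumax-based RPMI medium with compound for one erythrocytic cycle. Activity is scored as loss of luminescent signal.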
Numbers without * were called inactive; i = inactive; ? = inconclusive; · = no result shown; + = active, no number; [ ] = dose if it differs, or a comment. Unless noted, the call rests on the fitted dose curve.

SMILES	Shiga toxin inh	NS1 function inh	Pf growth 96h	Cycloheximide cs	SARS PLpro yeast	Pf growth 48h
CN(CC(O)Cn1cnc2c1c(=O)n(C)c(=O)n2C)c1ccccc1 (stereo not given)	-13	2%	-2%	-3	2%	2%
COc1ccc(N(Cc2ccccc2)S(=O)(=O)c2cccc(C(=O)Nc3ccccn3)c2)cc1	·	·	?	·	6%[6.58 µM]	?
COc1ccc(S(=O)(=O)N2CCC(C(=O)N(CC(C)C)C3CCS(=O)(=O)C3)CC2)cc1OC (stereo not given)	·	·	-20%	·	-4%	-14%
CCN(CC)S(=O)(=O)c1ccc(Cl)c(C(=O)OCC(=O)c2c(N)n(C)c(=O)n(C)c2=O)c1	-5	-1%	-49%	-2	-1%	?
CCOc1cc(/C=N/NC(=O)c2ccc(O)cc2)ccc1Oc1nc(Cl)ncc1F	5	·	26%	9	0%	?
Cc1ccc(S(=O)(=O)NC(C(=O)OCC(=O)NC2CCS(=O)(=O)C2)C(C)C)cc1 (stereo not given)	17	-1%	10µM*	-1	8%	14%
Cn1c(SCC(=O)c2ccccc2)nnc1C1CC1	-4	-8%	32%	9	-8%	39%
CC(c1ccccc1F)n1cc(C(=O)NCc2ccncc2)nn1 (stereo not given)	-11	-4%	0.52µM*	-3	0%	-2%
COc1ccccc1CNC(=O)C1CC(c2ccccc2F)=NO1 (stereo not given)	44*	-34%	94%	18*	-3%	63%
COc1ccc(NC(=O)CCNS(=O)(=O)c2cccc3nonc23)cc1	-9	3%	-25%	-3	1%	36%
Cc1ccc2oc(=O)n(CC(=O)OC(C)C)c2c1	-7	16%	10µM*	-2	6%	0%
COc1ccc(/C=C2\Oc3ccccc3C2=O)cc1	·	·	·	·	-9%	·
O=C(Cc1ccccc1[N+](=O)[O-])N1CCc2ccccc2C1	51	-5%	1.2µM*	15*	-2%	0%
CSc1ccc(NC(=O)Nc2cc(C)ccn2)cc1	171*	8%	i	55*	0%	125%
O=C(NC1CCCC1)c1ccc2c(c1)N(Cc1ccccc1)CCS2	-5	5%	10µM*	-1	7%	?
Cc1ccccc1-n1c(O)c(C=Nc2ccc(N(C)C)cc2)c(=O)[nH]c1=O	-7	-37%	1.9µM*	11	-7%	2.6µM*
O=C(Nc1ccc(Br)cc1)c1cccc(N2C(=O)C3C4C=CC(C4)C3C2=O)c1 (stereo not given)	20	13%	?	10	24%	-24%
O=C1N(Cc2cccc(Cl)c2)C[C@@H]2C[C@@H](c3ccc4nonc4c3)N3CCC[C@@]123	-15	-13%	?	0	-1%	?
Cc1ccc(NC(=O)Cc2cccs2)cc1Cl	50*	-50%	?	38*	-10%	31%
C=CCNC(N)=S	-3	8%	26%	-3	2%	6%
NC(=O)c1ccccc1NC(=O)Nc1cccc2ccccc12	15	·	-7%	36*	0%	?
COc1ccc(CN2CCNC(=O)C2CC(=O)NCCC2=CCCCC2)c(F)c1 (stereo not given)	-23	0%	?	-4	1%	3%
COc1cc(/C=C/c2noc(-c3ccccc3O)n2)ccc1OC(C)=O	42*	-3%	473%	15*	-1%	281%
CN(C[C@H](Cc1ccccc1)N(C[C@H](c1ccccc1)N(CCc1ccccc1)N=O)N=O)N=O	1	15%	13µM*	-1	1%	?
Cn1cc(CN2CCCC(C(=O)c3nccn3C)C2)c(-c2cccc(Cl)c2)n1 (stereo not given)	2	-1%	?	1	0%	21%
O=C(NC(=S)NCCC1=CCCCC1)c1cccnc1	40*	8%	?	14*	0%	?
COc1ccc(C(=O)NC(=S)NCc2ccco2)cc1Br	9	7%	?	9	2%	?
CCOc1ccc(NC(=O)Cn2ncc3ccccc32)cc1	74*	4%	31%	38*	-3%	97%
COc1ccc(NC(=O)CSc2nc3ccccc3c(=O)n2CCCN2CCCCC2)c(OC)c1	-12	19%	9.3µM*	10	20%	·
Cc1ccc(S(=O)(=O)N2CCOCC2)cc1NC(=O)CN1C(=O)NC(C)(c2ccc(Cl)cc2Cl)C1=O (stereo not given)	·	·	·	·	1%	·
